Where “and” joins values, the source holds several entries; their conditions need not be identical. Identical values can stand only once. About 79,000 compounds went through this panel and 15% of them were active in at least one assay; those are over-represented in the sample as a whole. The source holds several records for some structures; these can differ, active in one and inactive in another. Calls of active or inactive are those of the source. Rule as the data show it: active = growth inhibition above about 70%; inactive = the rest.

Data on seven molecules can be found in PubChem BioAssay (NCI).

Experiment [1] is described as follows: NCI Yeast Anticancer Drug Screen. Data for the rad50 strain (AID 155).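 Also: 0% = growth of vehicle-only cultures of the same strain.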 The note with it: S. cerevisiae rad50 strain growth inhibition, stronger effect = higher value. In a few lines: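 Growth of the mutant yeast was measured after compound exposure and referenced to vehicle-treated cultures.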
A short description of experiment [2]: NCI Yeast Anticancer Drug Screen. Data for the mec2-1 strain (AID 157). The note with it: S. cerevisiae mec2-1 strain, stronger effect = higher value. The gist of the method: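 Strain: mec2-1 (DNA repair/cell cycle alteration). Compound exposure, then growth measured; inhibition expressed relative to vehicle.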
Experiment [3] in a line: NCI Yeast Anticancer Drug Screen. Data for the sgs1 mgt1 strain (AID 161).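 Also: 0% = growth of cultures given vehicle only.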 The note with it: S. cerevisiae sgs1 mgt1 strain, stronger effect = higher value. In a few lines: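 Mutant yeast exposed to compound; growth scored against vehicle-only wells.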
Experiment [4] is described as follows: NCI Yeast Anticancer Drug Screen. Data for the cln2 rad14 strain (AID 165).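 Also: 0% = growth equal to vehicle treated cultures.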 The note with it: S. cerevisiae cln2 rad14 strain, stronger effect = higher value. In a few lines: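 Compounds are applied to the cln2 rad14 yeast strain, and growth is then compared with that of vehicle-treated cultures to give inhibition.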
Experiment [5] can be described thus: NCI Yeast Anticancer Drug Screen. Data for the bub3 strain (AID 167). The note with it: S. cerevisiae bub3 mutant strain, stronger effect = higher value. The gist of the method:
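Whole-cell yeast assay. The mutant strain was incubated with compounds, and growth inhibition was determined by comparison with vehicle-treated cells.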

Experiment [6] can be described thus: NCI Yeast Anticancer Drug Screen. Data for the mlh1 rad18 strain (AID 175). The note with it: S. cerevisiae mlh1 rad18 strain growth inhibition, stronger effect = higher value. In a few lines: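 Read-out is yeast growth inhibition, calculated against vehicle-only controls. The compound was applied to a strain engineered with DNA damage repair alterations.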
[7] abbreviates: at 5.0 µM (retest, dose inferred, filed as 0.5).
Setting [8] is: at 50.0 µM (retest, dose inferred, filed as 5.0).

Take `OCC(O)C(O)C(O)C(O)C(/C=N/Nc1ccccc1)=N/Nc1ccccc1` (stereo not drawn): the growth inhibition in experiment [1] (setting [7]) was -19% (inactive); in experiment [1] (setting [8]) it was 91% (active); in experiment [2] (setting [7]), -5% (inactive); in experiment [2] (setting [8]), 61% (inactive); in experiment [3] (setting [7]), -39% (inactive); in experiment [3] (setting [8]) it was 30% (inactive). The growth inhibition in experiment [4] (setting [7]) was 2% (inactive); in experiment [4] (setting [8]) it was 82% (active); in experiment [5] (setting [7]), -3% (inactive); in experiment [5] (setting [8]), 54% (inactive); in experiment [6] (setting [7]) it was 8% (inactive); in experiment [6] (setting [8]), 86% (active).

As for `CC(=O)[C@]1(O)Cc2c(O)c3c(c(O)c2[C@@H](OC2CC(N)C(O)C(C)O2)C1)C(=O)c1c(O)cccc1C3=O` (stereo partly drawn), the growth inhibition is 81% (active) and 80% (active) in experiment [2] (setting [7]); 98% (active) and 97% (active) in experiment [2] (setting [8]); 92.5% (active) and 89% (active) in experiment [2] (at 50.0 µM); 73% (active) and 92% (active) in experiment [3] (setting [7]); 96% (active) and 98% (active) in experiment [3] (setting [8]); 92.4% (active) and 88.3% (active) in experiment [3] (at 50.0 µM). Also, the growth inhibition in experiment [4] (setting [7]) was 57% (inactive) and 66% (inactive); in experiment [4] (setting [8]), 97% (active) and 95% (active); in experiment [4] (at 50.0 µM) it was 88.7% (active) and 89.2% (active); in experiment [5] (setting [7]) it was 77% (active) and 86% (active); in experiment [5] (setting [8]), 97% (active) and 98% (active); in experiment [5] (at 50.0 µM) it was 90.8% (active) and 89% (active). Besides, the growth inhibition is 90% (active) and 87% (active) in experiment [6] (setting [7]); 97% (active) and 95% (active) in experiment [6] (setting [8]); 90.2% (active) and 92% (active) in experiment [6] (at 50.0 µM).

As to `COc1cc2c(cc1O)CC[n+]1cc3c(OC)c(OC)ccc3cc1-2`, the growth inhibition is -56% (inactive) and 3.1% (inactive) and -3% (inactive) in experiment [1] (at 50.0 µM); -20% (inactive) and -15.3% (inactive) and 0.25% (inactive) in experiment [2] (at 50.0 µM); -20.8% (inactive) and 0.8% (inactive) and 20.3% (inactive) in experiment [3] (at 50.0 µM); 9.65% (inactive) and 5.15% (inactive) and -13.2% (inactive) in experiment [4] (at 50.0 µM); -15.4% (inactive) and -3.15% (inactive) and 15.6% (inactive) in experiment [5] (at 50.0 µM); -11.1% (inactive) and -69.1% (inactive) and 0% (inactive) in experiment [6] (at 50.0 µM).

In the case of `Cc1c(-c2ccccc2)ccnc1/C=N/NC(N)=S`, the growth inhibition in experiment [2] (setting [7]) was 9% (inactive); in experiment [2] (setting [8]), 53% (inactive); in experiment [2] (at 50.0 µM), 79% (active); in experiment [3] (setting [7]), 43% (inactive); in experiment [3] (setting [8]), 58% (inactive); in experiment [3] (at 50.0 µM), 65.7% (inactive). For the same molecule, the growth inhibition in experiment [4] (setting [7]) is 39% (inactive); in experiment [4] (setting [8]), 39% (inactive); in experiment [4] (at 50.0 µM), 54.4% (inactive); in experiment [5] (setting [7]), 49% (inactive); in experiment [5] (setting [8]) it was 45% (inactive); in experiment [5] (at 50.0 µM), 80.7% (active). Besides, the values for the growth inhibition in experiment [6] (setting [7]), in experiment [6] (setting [8]) and in experiment [6] (at 50.0 µM) were 18% (inactive), 36% (inactive) and 82% (active), respectively.

For the molecule `CCC(C)(C)c1cc(O)c(C(C)(C)CC)cc1O`, the growth inhibition was 10% (inactive) in experiment [1] (setting [7]); 88% (active) in experiment [1] (setting [8]); 0.35% (inactive) and 93.2% (active) in experiment [1] (at 50.0 µM); -3% (inactive) in experiment [3] (setting [7]); 91% (active) in experiment [3] (setting [8]); 11.3% (inactive) and 88% (active) in experiment [3] (at 50.0 µM). Moreover, the growth inhibition in experiment [4] (setting [7]) was 18% (inactive); in experiment [4] (setting [8]), 84% (active); in experiment [4] (at 50.0 µM), -15.2% (inactive) and 84.8% (active); in experiment [5] (setting [7]), 23% (inactive); in experiment [5] (setting [8]), 91% (active); in experiment [5] (at 50.0 µM), 20.2% (inactive) and 92.3% (active). Besides, the growth inhibition in experiment [6] (setting [7]) was 10% (inactive); in experiment [6] (setting [8]), 81% (active); in experiment [6] (at 50.0 µM), 9.45% (inactive) and 91.8% (active).

Consider `CN1CCCc2cc(/C=C\c3ccnc4ccccc34)ccc21`, for which the growth inhibition in experiment [1] (setting [7]) was -2% (inactive); in experiment [1] (setting [8]) it was 94% (active); in experiment [1] (at 50.0 µM), 96% (active); in experiment [3] (setting [7]), -10% (inactive); in experiment [3] (setting [8]), 96% (active); in experiment [3] (at 50.0 µM), 98.3% (active). For the same molecule, the growth inhibition was -6% (inactive) in experiment [4] (setting [7]); 94% (active) in experiment [4] (setting [8]); 93% (active) in experiment [4] (at 50.0 µM); -7% (inactive) in experiment [5] (setting [7]); 94% (active) in experiment [5] (setting [8]); 96.8% (active) in experiment [5] (at 50.0 µM). Further, the results for the growth inhibition in experiment [6] (setting [7]), in experiment [6] (setting [8]) and in experiment [6] (at 50.0 µM) were -21% (inactive), 96% (active) and 97.4% (active), respectively.

In the case of `Nc1cc2ccc(O)cc2c2ccccc12`, the growth inhibition is 4% (inactive) in experiment [2] (setting [7]); 51% (inactive) in experiment [2] (setting [8]); 86.2% (active) in experiment [2] (at 50.0 µM); -1% (inactive) in experiment [3] (setting [7]); 54% (inactive) in experiment [3] (setting [8]); 91% (active) in experiment [3] (at 50.0 µM). Besides, the growth inhibition in experiment [4] (setting [7]) is 1% (inactive); in experiment [4] (setting [8]) it was 34% (inactive); in experiment [4] (at 50.0 µM), 67.5% (inactive); in experiment [5] (setting [7]), 2% (inactive); in experiment [5] (setting [8]), 89% (active); in experiment [5] (at 50.0 µM) it was 93.4% (active). The values for the growth inhibition in experiment [6] (setting [7]), in experiment [6] (setting [8]) and in experiment [6] (at 50.0 µM) were -1% (inactive), 82% (active) and 94.7% (active), respectively.
